PTHR1 agonist: activates the human parathyroid hormone receptor PTHR1 | 410,000 tested, 0.075% active | Q03431 | Potency, µM (series often up to 115 µM), actives largely listed as activators | HEK293 GP2 PTHR1 cells, GloSensor cAMP luminescence, 1 h; further: nearly all actives have a fitted effect of over 55% in size
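HEK-293-derived GP2 cells expressing PTHR1 and a GloSensor cAMP reporter, 3,000/well, plated overnight, given luciferin plus IBMX (each 0.5 mM as added) for 1 h at 37 °C, then compound for 1 h at 37 °C. Luminescence was read after 15 min at room temperature.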
GLP1R inv ag: acts as inverse agonist at human GLP-1 receptor; P43220; HEK293 GLP-1R CRE-luciferase, luminescence, 24 h; GLP-1R form is constitutively active; Potency, µM (doses to about 38.3 µM), usual class: inhibitors; 410,000 tested, 1.6% active; further: nearly all actives have a fitted effect of over 55% in size
Target sequence (P43220 whole entry, looked up): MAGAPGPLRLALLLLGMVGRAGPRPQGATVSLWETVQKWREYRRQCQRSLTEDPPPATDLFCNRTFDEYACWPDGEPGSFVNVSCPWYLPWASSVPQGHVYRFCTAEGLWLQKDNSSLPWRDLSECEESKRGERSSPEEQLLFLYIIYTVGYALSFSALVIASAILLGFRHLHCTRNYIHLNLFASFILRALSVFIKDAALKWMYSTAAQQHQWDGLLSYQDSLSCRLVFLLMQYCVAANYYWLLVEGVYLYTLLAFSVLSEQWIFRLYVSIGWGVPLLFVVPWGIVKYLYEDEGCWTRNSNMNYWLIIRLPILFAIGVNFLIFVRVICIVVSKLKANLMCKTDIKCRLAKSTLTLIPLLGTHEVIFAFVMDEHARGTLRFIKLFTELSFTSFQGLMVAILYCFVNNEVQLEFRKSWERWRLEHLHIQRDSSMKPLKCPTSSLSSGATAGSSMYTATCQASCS
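Using stably transfected HEK293 (constitutively active GLP-1R, cAMP-luciferase reporter), compounds were incubated 24 hr and luciferase measured by luminescence.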
GLP1R ag: GLP-1 receptor (human) agonism; HEK293 GLP-1R CRE-luciferase, luminescence, 4-6 h; cells express a hypersensitive GLP-1R form; 380,000 tested, 0.007% active; AID 624172; P43220; Potency, µM (doses to about 45.6 µM), most hits filed as activators
GLP1R cytotox: cytotoxicity counter-screen for GLP-1 receptor inverse agonists; HEK293 cAMP-luciferase reporter cells, luminescence, 24 h; Potency, µM (top dose mostly 38.3 µM), actives largely listed as inhibitors; 410,000 tested, 0.13% active; AID 624418;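 further: loss of luciferase light is scored as toxicity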
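Step one: seed cells (200 cells/uL, DMEM with 10% Nu serum, 1% pen-strep). Step two: 12-hour incubation at 37 deg C. Step three: pin 23 nL compound, incubate 24 hr. Step four: add luciferase reagent, read luminescence 12 min later.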
A number is an active result; i = inactive; ? = inconclusive; nt = no result given. The list is not random: actives were taken first. Their share in the collection is about 1.7%. The call rests on the fitted dose curve; in most records, active means well fitted curve in the direction sought with a large enough effect; inconclusive means small, poorly fitted or top-dose-only effect, or another doubt; inactive means no such curve, though single readings can be large; an effect the other way counts as inactive or inconclusive.

SMILES | PTHR1 agonist | GLP1R inv ag | GLP1R ag | GLP1R cytotox
CCOc1ccc(C(C)=O)cc1COC(=O)CNC(=O)C12CC3CC(CC(C3)C1)C2 | i | 3.5µM | i | i
CCc1sc(C(=O)Nc2ccc(NC(C)=O)cc2)cc1C | i | i | i | i
CCOc1ccc(CCNC(c2nnc(-c3ccccc3)o2)c2ccccc2Cl)cc1OCC (configuration not stated) | i | 10µM | nt | i
CC1CCN(C(=O)CNC(=O)CNC(=O)Cc2ccccc2)CC1 | i | i | i | i
Cc1cc(N2CCC(C(=O)Nc3ccc(F)cc3)CC2)nc(-c2ccccc2)n1 | i | 10µM | i | i
CC1(C)Cc2cccc(C(=O)NC3CCN(Cc4ccccc4)CC3)c2O1 | i | 10µM | i | i
Cc1c(NC(=O)c2ccc3ncccc3c2)c(=O)n(-c2ccccc2)n1C | i | i | i | i
Cc1ccc(S(=O)(=O)N(CC(=O)Nc2ccccc2C(=O)O)c2cccc(Cl)c2C)cc1 | i | 8.9µM | i | i
CCOC(=O)C1=NN(c2ccccc2C)C2=NC(C)=C(C(=O)OC)C(c3cccc(OC)c3)N12 (configuration not stated) | i | ? | i | i
O=C(CCCN1C(=O)/C(=C/c2ccccc2)SC1=S)N1CCOCC1 | i | 8.91µM | i | ?
CN(C)CCCN(C(=O)c1cccs1)c1nc2ccc(F)cc2s1 | i | i | nt | ?
CCc1nc2nc(C)c(NS(=O)(=O)c3ccc(Cl)cc3)c(=O)n2[nH]1 | i | i | i | i
O=S(=O)(c1ccc(Cl)cc1)c1nc(-c2cccs2)oc1SCc1ccccc1F | i | 10µM | nt | i
C[C@@H]1CN([C@H](C)CO)C(=O)Cc2cc(NS(=O)(=O)c3ccc(Cl)cc3)ccc2O[C@H]1CN(C)Cc1ccc(C(F)(F)F)cc1 | i | 10µM | i | i
COc1ccccc1NC(=S)NC1CCCCC1 | i | i | i | i
COc1ccc(S[C@@H](CCN2CC[C@H](NC(=O)OCc3ccccc3)CCC2=O)c2ccccc2)cc1 | i | 3.2µM | i | i
CCOc1ccc(C(=O)Nc2c(C)nc(Nc3ccccc3)nc2Nc2ccccc2)cc1OCC | i | 10µM | i | i
O=C(NCc1cccc(Cl)c1)c1cnn2c1NC(c1ccco1)CC2C(F)(F)F (configuration not stated) | i | i | i | i
CC(NCc1ccc(OCc2ccc(Cl)cc2)cc1)C(O)c1ccccc1 (configuration not stated) | i | 10µM | i | ?
Fc1ccccc1C1c2[nH]c3ccccc3c2CCN1Cc1ccoc1 (configuration not stated) | i | 8.9µM | i | i
Cc1cc(OCC(O)CN2CCc3ccccc3C2)ccc1Cl (configuration not stated) | i | 7.1µM | i | i
COCCCNC(=O)c1cccc2c(-c3cccc(C(N)=O)c3)coc12 | i | i | i | i
C=C(C)COc1ccc(-c2ncnc(C(F)(F)F)c2-c2ccc(OC)cc2)c(O)c1 | i | 7.9µM | i | i
COc1cc(NS(=O)(=O)c2ccc(-c3cc(C)no3)cc2)cc(OC)c1 | i | ? | nt | ?
Cc1cc(C)c(C)c(S(=O)(=O)N2CCC(C(=O)N3CCN(c4ccc(F)cc4)CC3)CC2)c1C | i | 5µM | i | i
SMILES | PTHR1 agonist | GLP1R inv ag | GLP1R ag | GLP1R cytotox
Oc1ccc(CNc2ccccc2)c2cccnc12 | i | 6.31µM | i | ?
C[n+]1cccc2cccc([O-])c21 | i | i | i | i
Cc1ccc(-c2cc3c(nn2)-c2ccccc2C3=O)cc1 | i | 1.4µM | i | i
Cc1noc(C)c1CCC(=O)NC1CCCN(Cc2ccc(Cl)cc2)C1 (configuration not stated) | i | i | i | i
COCCNC(=S)Nc1ccccc1Cc1ccccc1 | i | i | i | i
CCCC(=O)Nc1ccc(C(=O)Nc2cc(C(F)(F)F)ccc2Cl)cc1 | i | 6.3µM | i | ?
COc1ccc(NC(=O)C2CCN(c3cc(C)nc(-c4ccccc4)n3)CC2)cc1 | i | ? | i | ?
CC1=Nc2cc(C(=O)NCCN3CCOCC3)ccc2Sc2c(C)ccc(C)c21 | i | ? | i | i
Cc1c(C(=O)N(Cc2cccc(Br)c2)C2CCS(=O)(=O)C2)oc2ccc(F)cc12 (configuration not stated) | i | 22.4µM | i | i
c1ccc(CN2CCC(Nc3nc(-c4ccccc4)nc4ccccc34)CC2)cc1 | i | 5µM | i | ?
CN1CCCN(C(=O)c2cc(-c3cccc4ccccc34)nc3ccccc23)CC1 | i | 7.9µM | i | i
COCCCNC(=S)N/N=C/c1cccc(OC)c1O | i | 1.1µM | i | ?
Cc1cccc(NC(=O)C23CCC(C)(C2Br)C3(C)C)c1 (configuration not stated) | i | 3.5µM | i | i
Cc1cc(C)c(C)c(S(=O)(=O)N2CCC(C(=O)N3CCCC3)CC2)c1C | i | i | i | i
CCN(Cc1ccc(C#CCCO)cc1)CC1CCCN(CCc2cccc(F)c2)C1 (configuration not stated) | i | 10µM | i | i
O=C(N/N=C/c1cccc2ccccc12)c1ccncc1 | i | i | i | i
Cc1onc(-c2ccccc2)c1C(=O)OCC(=O)Nc1ccc(OC(F)(F)F)cc1 | i | ? | i | i
COc1ccccc1C1CC(c2c(-c3ccccc3)c3cc(Cl)ccc3[nH]c2=O)=NN1S(C)(=O)=O (configuration not stated) | i | 10µM | i | i
CCOCCCN1C(=O)CN(C2CCC(C)CC2)C(=O)C1c1ccc(C)cc1 (configuration not stated) | i | i | i | i
Cc1ccc(CNC(=O)c2nc(S(=O)(=O)Cc3ccc(C)cc3)ncc2Cl)cc1 | i | i | nt | i
CCOC(=O)c1ccc(N2C(=O)c3n[nH]c(-c4ccco4)c3C2c2ccc(F)cc2)cc1 (configuration not stated) | i | ? | i | i
O=C(Cn1cc(C(=O)C2CC2)c2ccccc21)NCc1ccc2c(c1)OCO2 | i | 6.3µM | i | i
COc1ccc(CCNC(=O)c2cccc(NS(=O)(=O)c3ccccc3F)c2)cc1OC | i | i | i | i
CC(C)CCn1nnnc1CN1CCN(C(c2ccccc2)c2ccccc2)CC1 | i | 13µM | i | i
Cc1ccc2c(c1C)-c1c(ccc(C)c1C)C(=O)C2=O | i | 0.79µM | i | ?
SMILES | PTHR1 agonist | GLP1R inv ag | GLP1R ag | GLP1R cytotox
CSc1ccc(CN(C)C(=O)C23CC4CC(CC(Cl)(C4)C2)C3)cc1 | i | 10µM | i | i
CCN(CC)CC(=O)Nc1ccc2c(c1)N(C(=O)CN(CC)CC)c1ccccc1CC2 | i | i | i | 3.98µM
CCOc1ccc(Sc2cc(C(=O)NC(C)CC)c3ccccc3n2)cc1 (configuration not stated) | i | i | i | i
CSc1ccccc1NC(=O)CN(C)CC(=O)Nc1c(F)cccc1F | i | i | i | i
O=C(OCC(=O)N(CCc1ccccc1)Cc1ccccc1)c1ccccc1O | i | 10µM | i | i
CC(C)(C)OC(=O)N(CCc1ccccc1)Cc1ccccc1OCc1cccc(NC(=O)C2CC2)c1 | i | ? | i | i
CCc1nc2ccccc2n1CC(=O)N1CCN(S(=O)(=O)c2cccc(C(F)(F)F)c2)CC1 | i | i | i | i
CC(CCc1ccccc1)NS(=O)(=O)c1ccccc1F (configuration not stated) | i | ? | i | i

Assay outcomes deposited in PubChem by National Center for Advancing Translational Sciences (NCATS).
